# Shown are actives, neighbours in structure and some others; about 1.8% of the full set was active somewhere.
# VDR inhibitor = vitamin D3 receptor (human) inhibition; VDR-SRC2-3 peptide fluorescence polarization, 2 h; Potency, µM, actives largely listed as inhibitors; 0.93% of 400,000 active; AID 504847
#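 Measured by FP: displacement of SRC2-3 coactivator peptide from VDR by library compounds, following a two-hour ambient incubation.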
# rTrxR1 inhibitor = inhibitors of rat thioredoxin reductase 1; recombinant rTrxR1, NADPH fluorescence consumption, selenite substrate; Potency, µM (top dose mostly 114 µM), most hits filed as inhibitors; 1% of 390,000 active; note: nearly all actives have a fitted effect of over 65% in size
#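 Rat TrxR1 (90 nM in the dispensed reagent) was pre-reduced with 400 uM NADPH for 5 min at room temperature, then incubated with compound for 15 min. After 400 uM selenite was added, NADPH fluorescence (Ex 340/Em 450 nm) was followed for 8 min.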
# TrxR1 substrate = is turned over as a substrate by rat TrxR1. purified TrxR1 substrate turnover, NADPH consumption readout. 0.01% of 390,000 active. O89049. Potency, µM (highest dose often 114 µM); note: nearly all actives have a fitted effect of over 50% in size
#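 Rat TrxR1, dispensed at 90 nM, was prereduced with 400 uM NADPH (final) for 5 min at ~22 deg C, then incubated with compound 15 min before 400 uM selenite. A first-read NADPH fluorescence drop versus no-compound background flagged substrates.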
# Vif-APOBEC3F blk = blocks the Vif interaction with APOBEC3F; HeLa A3F-eYFP + Vif (tagged APOBEC3F with the HIV-1 protein that degrades it), YFP fluorescence increase; Potency, µM (titrated, usually from 46.1 µM); 0.2% of 390,000 active; AID 602313; note: nearly all actives have a fitted effect of over 65% in size
#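 HeLa cells stably expressing Vif plus C-terminally eYFP-tagged A3F were seeded, incubated overnight at 37 deg C, dosed with compound, incubated overnight again at 37 deg C. Yellow fluorescence (Ex 488/Em 500-530) reported blocked Vif-mediated A3F-eYFP degradation.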
# Vif-APOBEC3G blk = blocks the Vif interaction with human APOBEC3G; 0.076% of 410,000 active; Q9HC16; HeLa A3G-eYFP + Vif (tagged APOBEC3G with the HIV-1 protein that degrades it), YFP fluorescence, overnight; Potency, µM (top dose mostly 46.1 µM), usual class: inhibitors; note: nearly all actives have a fitted effect of over 60% in size
# Target sequence (Q9HC16 whole entry, looked up): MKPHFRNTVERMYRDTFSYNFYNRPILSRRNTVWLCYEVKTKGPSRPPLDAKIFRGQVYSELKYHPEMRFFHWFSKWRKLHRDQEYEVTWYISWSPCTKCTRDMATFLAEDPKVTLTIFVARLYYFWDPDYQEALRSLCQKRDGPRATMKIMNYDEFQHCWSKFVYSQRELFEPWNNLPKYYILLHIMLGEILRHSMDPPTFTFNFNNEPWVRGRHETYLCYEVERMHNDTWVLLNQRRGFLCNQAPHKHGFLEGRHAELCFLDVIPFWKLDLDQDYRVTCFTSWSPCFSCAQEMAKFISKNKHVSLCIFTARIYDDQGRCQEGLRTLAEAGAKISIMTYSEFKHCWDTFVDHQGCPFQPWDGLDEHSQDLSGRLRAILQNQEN
#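 Read-out is eYFP fluorescence (Ex 488/Em 500-530) from Vif-expressing HeLa A3G-eYFP cells; more signal means A3G escaped Vif-mediated degradation. Cells plated overnight, compound pinned in, incubated overnight at 37 deg C.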
# A number is an active result; i = inactive; ? = inconclusive; nt = no result given; ! = not confirmed by another sample; [ ] = dose if it differs, or a comment. Calls come from the whole dose curve; as a rule, active = well fitted curve in the direction sought with a large enough effect; inconclusive = small, poorly fitted or top-dose-only effect, or another doubt; inactive = no such curve, though single readings can be large; an effect the other way counts as inactive or inconclusive.
SMILES,VDR inhibitor,rTrxR1 inhibitor,TrxR1 substrate,Vif-APOBEC3F blk,Vif-APOBEC3G blk
Cc1cc(-c2ccc(S(=O)(=O)Nc3cc(Cl)ccc3C)s2)on1,i,i,i,i,i
COc1cc(Nc2ccc(S(N)(=O)=O)cc2)c([N+](=O)[O-])nc1[N+](=O)[O-],i,3.2µM,i,i,i
CN(C(=O)NC(=O)C1=C(N2CCOCC2)/C(=C/c2ccccc2)CC1)S(C)(=O)=O,i,35µM,i,i,i
CS(=O)(=O)Nc1cccc(-c2nc(NCc3ccccc3)c3ccccc3n2)c1,50.1µM,nt,nt,nt,nt
CCCN1CCc2c(sc(NC(=O)c3ccc(S(=O)(=O)N(C)c4ccccc4)cc3)c2C(N)=O)C1,i,i,i,6.3µM,?
CN(C)c1ccc(/C=C/c2ccnc3ccccc23)c(N)c1,nt,i,i,nt,?
Cc1ccc(CNC(=O)C2c3ccccc3C(=O)N3CCc4ccccc4C23)o1 (centres undefined),?,1.8µM,i,i,i
CC1=NN(c2ccccc2)C(=O)/C1=C/c1cccs1,79.4µM,?,i,i,?
Cc1ccc2c(CC(=O)N(Cc3ccc(Cl)cc3)Cc3ccco3)coc2c1,i,50.1µM,i,nt,nt
O=C(NCCc1ccccc1)C1COc2ccccc2O1 (centres undefined),i,i,i,i,i
Cc1cc(NC(=S)NC(=O)C2CC2)ccc1Br,i,45µM,i,i,i
Cc1nc(N=Nc2cc([N+](=O)[O-])ccc2Cl)c(COP(=O)(O)O)c(C=O)c1O,45µM,nt,nt,nt,nt
COc1cc2c(cc1OC)CN(C(=O)c1cccc([N+](=O)[O-])c1)CC2,79µM,i,i,i,i
CCOc1ccccc1NC(=O)/C=C/C(N)=O,i,25.1µM,i,i,i
CN1CCN(C(=O)/C=C/c2ccc([N+](=O)[O-])o2)CC1,i,?,i[2.29 µM],?,i
CCOc1cccc2sc(N(Cc3cccnc3)C(=O)C3CCCCC3)nc12,i,i,i,i,i
CC(C)(C)c1ccc(C(=O)N2CCNCC2)cc1,i,i,i,i,i
COc1ccc(NC(=O)c2ccccc2OCC(=O)Nc2ccc(Br)cc2)cc1,nt,i,i,nt,i
COc1ccc(OC)c2sc(N(CCCN(C)C)C(=O)CCS(=O)(=O)c3ccccc3)nc12,?,2.8µM,i,i,?
COc1cc2c(cc1OC)C(COc1ccccc1OC)N(C(=O)COc1ccc(Cl)cc1)CC2 (centres undefined),i,i,i,i,i
COC(=O)c1nc(NC(=O)c2cc(OC)c(OC)c(OC)c2)n[nH]1,?,39.8µM,i,?,i
O=C(/C=C/c1ccccc1)CCN1CCOCC1,39.8µM,0.562µM,i,?,?
CCCN1C(=O)SC(CC(=O)Nc2ccccc2)C1=O (centres undefined),i,i,i,i,i
COc1ccc(Cl)cc1C=CC=Nc1ccccc1O,89.1µM,i[11.4 µM],i[11.4 µM],i,?
O=c1cc(-c2ccc(O)cc2)oc2c(O)c(O)c(O)c(O)c12,i,15.8µM,i,i,i
SMILES,VDR inhibitor,rTrxR1 inhibitor,TrxR1 substrate,Vif-APOBEC3F blk,Vif-APOBEC3G blk
Cc1nc(N=Nc2cc(S(=O)(=O)O)c3cc([N+](=O)[O-])cc(S(=O)(=O)O)c3c2)c(COP(=O)(O)O)c(C=O)c1O,40µM!,?,i,nt,i
CCCn1c(N)c(C(=S)NC(=O)C2CC2)c(=O)n(C)c1=O,?,?,i,i,i
CCCN(CC(=O)Nc1ccccc1C)C(=O)c1ccc(-c2ccc([N+](=O)[O-])cc2)o1,?,3.5µM,i,i,i
CC(NC(=O)/C=C/c1ccco1)c1nc2ccccc2n1Cc1cccc(Cl)c1 (centres undefined),i,14µM,i,i,?
C/C(=N\NC(=O)c1cccs1)c1cccnc1,79.4µM,i,i,i,i
O/N=C(/C[n+]1ccsc1)c1ccc(I)cc1,nt,i,i,nt,i
Cn1c(C(c2cc3ccccc3n2C)c2cc3ccccc3n2C)cc2ccccc21,nt,i,i,nt,?
Cc1ccc2nc(N(CCCN(C)C)C(=O)c3sc4ccccc4c3Cl)sc2c1,i,50.1µM,i,i,i
CC[C@H](C)[C@H](NC(=O)[C@H](C)NC(=O)[C@H](CC(=O)O)NC(=O)[C@H](CO)NC(=O)[C@@H](N)Cc1cnc[nH]1)C(=O)N[C@@H](Cc1ccccc1)C(=O)N[C@H](C(=O)N[C@@H](CCC(N)=O)C(=O)N[C@@H](CCC(N)=O)C(=O)N[C@@H](Cc1ccc(O)cc1)C(=O)N[C@@H](CO)C(=O)N[C@@H](CCCCN)C(=O)N[C@@H](CC(C)C)C(=O)N[C@@H](CC(C)C)C(=O)N[C@@H](C)C(=O)N[C@@H](CCCCN)C(=O)N[C@@H](CC(C)C)C(=O)N[C@@H](C)C(=O)N[C@@H](CC(C)C)C(=O)N[C@@H](CCC(N)=O)C(=O)N[C@@H](CCCCN)C(=O)N[C@@H](Cc1ccc(O)cc1)C(=O)N[C@@H](CC(C)C)C(=O)N[C@@H](C)C(=O)N[C@@H](CO)C(=O)N[C@H](C(=O)N[C@@H](CC(C)C)C(=O)NCC(=O)N[C@@H](CO)C(=O)N[C@@H](CCCNC(=N)N)C(=O)N[C@H](C(=O)N[C@@H](CO)C(=O)N1CCC[C@H]1C(=O)N1CCC[C@H]1C(=O)N1CCC[C@H]1C(N)=O)[C@@H](C)O)[C@@H](C)CC)[C@@H](C)O,i,nt,nt,nt,nt
O=C1CCCC2[C@@H]3CCC[N@+]4([O-])CCC[C@H](CN12)C34 (some centres undefined),i,nt,nt,nt,nt
COc1ccc(/C=C2\CCC(C3CCCC3)C2=O)c(OC)c1 (centres undefined),i,i,i,i,i
CC(=O)Nc1ccc(NC(=O)c2nc(SCc3ccccc3F)ncc2Cl)cc1,nt,i[0.0914 µM],i,nt,i
COc1cc(C(=O)Nc2ccc3oc(-c4ccccc4)nc3c2)cc(OC)c1OC,i,i,i,i,i
c1ccc(-c2nc3nc4ccccc4nc3n2Cc2ccco2)cc1,i,31.6µM,i,i,i
CCCn1c(-c2ccc(OC)cc2)nc2c(=O)n(C)c(=O)[nH]c21,i,i,i,i,i
Cc1ccc2cc(C=C(C#N)C#N)c(N3CCCCC3)nc2c1,?,1µM,i,i,i
O=C1C(=Cc2ccco2)CCCC1=Cc1ccco1,i,45µM,?,?,i
O=C(/C=C/c1cccc([N+](=O)[O-])c1)Nc1cc(C(=O)O)cc(C(=O)O)c1,35µM,i,i,i,i
O=C(O)c1cc(O)c2c(c1)[C@H]([C@H]1c3cc(C(=O)O)cc(O)c3C(=O)c3c(O[C@@H]4OC(CO)C(O)C(O)C4O)cccc31)c1cccc(O[C@@H]3OC(CO)C(O)C(O)C3O)c1C2=O (some centres undefined),40µM,nt,nt,nt,nt
O=C(O)c1cccc(Cn2c(Cl)c(/C=N/Nc3ccccc3)sc2=O)c1,?,8.9µM,i,?,i
O=S(=O)(c1ccc(F)cc1)N1CCN(c2nc(-c3ccc(F)cc3)nc3cc(Cl)ccc23)CC1,i,i,i,nt,i
O=C(NC1CCCC1)c1cnn2c1NC(=C1CC1)C=C2C(F)F,nt,i,i,nt,i
O=C1CC2(CCCCC2)CC(=O)N1CCc1ccccc1,i,i[2.29 µM],i[2.29 µM],i,i
Cc1nc2ccccc2n1CCc1nc2c3ccccc3nc(SCc3ccc(C#N)cc3)n2n1,i,i,i,i,i
c1ccc(N2CCN(c3nc4ccccc4n4cnnc34)CC2)cc1,i,i,i,i,i
SMILES,VDR inhibitor,rTrxR1 inhibitor,TrxR1 substrate,Vif-APOBEC3F blk,Vif-APOBEC3G blk
CCN(CC)c1ccc(-c2nnc(SCC(=O)NCc3ccco3)n2C)cc1,nt,i,i,nt,i
COc1coc(C(O)C[N+](=O)[O-])cc1=O (centres undefined),i,50µM,i,i,i
O=C(CNC(=O)c1nc[nH]c1C(=O)N1CCc2ccccc2C1)OCc1ccccc1,79.4µM,i,i,i,i
Cc1cccc(NC(c2cccc(Cl)c2)c2ccc3cccnc3c2O)n1 (centres undefined),i,?,i,i,i
Cc1ccc2oc(-c3ccc(C)c(NC(=O)/C=C/c4ccc(Cl)cc4)c3)nc2c1,i,i,i[11.4 µM],i,i
Cc1ccc(C)n1-c1sccc1C(=O)O,i,50.1µM,i,i,i
O=C(CC(=O)Nc1ccccc1F)Nc1ccccc1F,i,89µM,i,i,i
COc1cc2[nH]c(Cl)c([N+](=O)[O-])c2cc1OC,?,1.4µM,i,i,i
CC(=O)N(c1ccc2oc(=O)sc2c1)S(=O)(=O)c1ccccc1,i,i,i,i,i
C=CCNC(=O)c1ccc(-c2ccc([N+](=O)[O-])cc2)o1,i,10µM,i,i,i

# Screens (PubChem)
